Source: PubChem BioAssay (EPA / NIEHS)
Some compounds were tested as several samples or in several runs, with calls that do not always agree. Active and inactive are the calls of the source. The calls were made as follows: active = hit-call score of the fitted dose curve at least 0.9, where 1 is the maximum; inactive = score below 0.9.

Columns and labels:
[1] = read-out: Macrophage colony-stimulating factor (MCSF), CSF1 (gene 1435); assay: BSK_hDFCGF_MCSF: BioMAP Diversity Plus: hDFCGF Assay for Macrophage colony-stimulating factor (MCSF) Biomarker Activity (AID 2283060); conditions: primary human foreskin fibroblasts; actives raise or lower the signal
In short: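 ELISA read-out of M-CSF in human dermal foreskin fibroblast cultures, 24 h after chemical dosing; gain or loss of signal fitted bidirectionally relative to DMSO baseline.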

[2] = BSK_hDFCGF_SRB: Viability Assessment in the BioMAP Diversity Plus: hDFCGF Assay (AID 2283061); conditions: primary human foreskin fibroblasts;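 also: cells exposed to compound for 24 h before the read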
In short: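 Primary human foreskin fibroblasts; 24 h post-dose; fixed 10% TCA, stained 0.1% SRB, A560 read; total protein as overt cytotoxicity measure; curves fit bidirectionally vs DMSO control.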

[3] = read-out: TIMP metallopeptidase inhibitor 1 (TIMP1), TIMP1 (gene 7076); assay: BSK_hDFCGF_TIMP1: BioMAP Diversity Plus: hDFCGF Assay for TIMP metallopeptidase inhibitor 1 (TIMP1) Biomarker Activity (AID 2283062); conditions: primary human foreskin fibroblasts; actives raise or lower the signal
In short: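 ELISA readout of TIMP-1 from human dermal foreskin fibroblast cultures 24 h post-dosing. Curves were fitted in both directions against DMSO baseline, with SRB total-protein staining in parallel cultures as a cytotoxicity check.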

[4] = read-out: Monokine induced gamma interferon (MIG), CXCL9 (gene 4283); assay: BSK_hDFCGF_MIG: BioMAP Diversity Plus: hDFCGF Assay for Monokine induced gamma interferon (MIG) Biomarker Activity (AID 2283063); conditions: primary human foreskin fibroblasts; actives raise or lower the signal
In short: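 Fibroblasts (human foreskin, primary) dosed, 24 h, MIG by ELISA; fit bidirectional vs DMSO.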

[5] = read-out: Matrix Metallopeptidase 1 (MMP1), MMP1 (gene 4312); assay: BSK_hDFCGF_MMP1: BioMAP Diversity Plus: hDFCGF Assay for Matrix Metallopeptidase 1 (MMP1) Biomarker Activity (AID 2283064); conditions: primary human foreskin fibroblasts; actives raise or lower the signal
In short: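 hDFCGF primary fibroblasts (human foreskin); chemical added; 24 h; MMP1 by ELISA; bidirectional fit vs DMSO.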

[6] = read-out: Vascular cell adhesion molecule 1 (VCAM1), VCAM1 (gene 7412); assay: BSK_hDFCGF_VCAM1: BioMAP Diversity Plus: hDFCGF Assay for Vascular cell adhesion molecule 1 (VCAM1) Biomarker Activity (AID 2283065); conditions: primary human foreskin fibroblasts; actives raise or lower the signal;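 as to AC50: VCAM-1 protein level quantified by ELISA after 24 h chemical exposure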
In short: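 ELISA read-out of VCAM-1 on human skin fibroblasts, 24 h post-dose; gain or loss of signal fitted bidirectionally against DMSO baseline.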

[7] = read-out: Plasminogen activator inhibitor-1 (PAI1), SERPINE1 (gene 5054); assay: BSK_hDFCGF_PAI1: BioMAP Diversity Plus: hDFCGF Assay for Plasminogen activator inhibitor-1 (PAI1) Biomarker Activity (AID 2283066); conditions: primary human foreskin fibroblasts; actives raise or lower the signal
In short: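 Human foreskin fibroblasts in the hDFCGF system were dosed with compound for 24 h; PAI-1 was quantified by ELISA. Bidirectional curve fitting used DMSO as negative control and baseline.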

[8] = read-out: Intercellular Adhesion Molecule 1 (ICAM1), ICAM1 (gene 3383); assay: BSK_KF3CT_ICAM1: BioMAP Diversity Plus: KF3CT Assay for Intercellular Adhesion Molecule 1 (ICAM1) Biomarker Activity (AID 2283067); conditions: primary human keratinocytes with fibroblasts; actives raise or lower the signal
In short: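 ELISA readout of ICAM-1; KF3CT human skin co-culture (keratinocytes + foreskin fibroblasts), 24 h post-dose; gain/loss fit vs DMSO baseline.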

[9] = read-out: Interferon-gamma inducible Protein 10 (IP10), CXCL10 (gene 3627); assay: BSK_KF3CT_IP10: BioMAP Diversity Plus: KF3CT Assay for Interferon-gamma inducible Protein 10 (IP10) Biomarker Activity (AID 2283068); conditions: primary human keratinocytes with fibroblasts; actives raise or lower the signal
In short: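 In a primary skin co-culture of keratinocytes and fibroblasts, IP-10 is quantified by ELISA at 24 h after dosing. SRB staining of parallel wells monitors overt toxicity. Curves are fitted both directions against DMSO.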

[10] = BSK_KF3CT_SRB: Viability Assessment in the BioMAP Diversity Plus: KF3CT Assay (AID 2283069); conditions: primary human keratinocytes with fibroblasts;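 also: total protein by sulforhodamine B staining as a cytotoxicity measure; read 24 h after compound addition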
In short: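 Keratinocytes co-cultured with foreskin fibroblasts (human primary); chemical added, 24 h; fix 10% TCA, stain 0.1% SRB, A560. Bidirectional fit vs DMSO.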

[11] = read-out: Interleukin-1 alpha (IL1a), IL1A (gene 3552); assay: BSK_KF3CT_IL1a: BioMAP Diversity Plus: KF3CT Assay for Interleukin-1 alpha (IL1a) Biomarker Activity (AID 2283070); conditions: primary human keratinocytes with fibroblasts; actives raise or lower the signal
In short: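 Chemicals were dosed onto co-cultured human keratinocytes and foreskin fibroblasts, IL-1a was quantified by ELISA at 24 h, and activity was fitted in both directions relative to DMSO controls.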

[12] = read-out: TIMP metallopeptidase inhibitor 2 (TIMP2), TIMP2 (gene 7077); assay: BSK_KF3CT_TIMP2: BioMAP Diversity Plus: KF3CT Assay for TIMP metallopeptidase inhibitor 2 (TIMP2) Biomarker Activity (AID 2283071); conditions: primary human keratinocytes with fibroblasts; actives raise or lower the signal
In short: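 Human primary keratinocyte/foreskin fibroblast co-culture dosed with chemical and sampled at 24 h. TIMP-2 levels quantified by ELISA; bidirectional fitting against DMSO negative control as baseline.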

[13] = read-out: Transforming growth factor beta 1 (TGFb1), TGFB1 (gene 7040); assay: BSK_KF3CT_TGFb1: BioMAP Diversity Plus: KF3CT Assay for Transforming growth factor beta 1 (TGFb1) Biomarker Activity (AID 2283072); conditions: primary human keratinocytes with fibroblasts; actives raise or lower the signal
In short: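 Human keratinocyte plus foreskin fibroblast primary co-culture, dosed with chemical for 24 h. TGF-b1 quantified by ELISA. Activity fitted bidirectionally against DMSO negative control as baseline.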

[14] = read-out: C-C motif chemokine 2 (Homo sapiens) (UniProt P13500); assay: BSK_KF3CT_MCP1: BioMAP Diversity Plus: KF3CT Assay for Monocyte Chemoattractant Protein 1 (MCP1/CCL2) Biomarker Activity (AID 2283073); conditions: primary human keratinocytes with fibroblasts; actives raise or lower the signal
In short: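 KF3CT skin co-culture (keratinocytes/foreskin fibroblasts), 24 h post-dose; MCP-1 by ELISA; gain/loss of signal fit bidirectionally vs DMSO baseline.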

[15] = read-out: Matrix Metallopeptidase 9 (MMP9), MMP9 (gene 4318); assay: BSK_KF3CT_MMP9: BioMAP Diversity Plus: KF3CT Assay for Matrix Metallopeptidase 9 (MMP9) Biomarker Activity (AID 2283074); conditions: primary human keratinocytes with fibroblasts; actives raise or lower the signal;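 as to AC50: MMP9 protein level quantified by ELISA in the co-culture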
In short: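 Human keratinocyte/foreskin fibroblast co-culture; compound added; 24 h; MMP-9 by ELISA; bidirectional fit vs DMSO baseline.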

[16] = read-out: urokinase plasminogen activator (uPA), PLAU (gene 5328); assay: BSK_KF3CT_uPA: BioMAP Diversity Plus: KF3CT Assay for urokinase plasminogen activator (uPA) Biomarker Activity (AID 2283075); conditions: primary human keratinocytes with fibroblasts; actives raise or lower the signal
In short: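 ELISA readout of uPA, analyzed for signal gain or loss relative to DMSO, from a human primary keratinocyte–foreskin fibroblast co-culture measured 24 h after chemical treatment.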

[17] = read-out: CD40, CD40 (gene 958); assay: BSK_LPS_CD40: BioMAP Diversity Plus: LPS Assay for CD40 Biomarker Activity (AID 2283076); conditions: primary human HUVEC with PBMC; actives raise or lower the signal
In short: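 ELISA readout of CD40 in HUVEC/PBMC co-culture (BSK_LPS system), 24 h post-dosing; bidirectional curve fit, DMSO baseline; parallel SRB total-protein staining for cytotoxicity.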

[18] = read-out: E-selectin (Homo sapiens) (UniProt P16581); assay: BSK_LPS_Eselectin: BioMAP Diversity Plus: LPS Assay for Eselectin Biomarker Activity (AID 2283077); conditions: primary human HUVEC with PBMC; actives raise or lower the signal
In short: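 ELISA readout of E-selectin, 24 h post-dose, HUVEC + PBMC co-culture (LPS system). Gain or loss of signal vs DMSO baseline, bidirectional fit.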

[19] = read-out: Interleukin-8 (IL8), CXCL8 (gene 3576); assay: BSK_LPS_IL8: BioMAP Diversity Plus: LPS Assay for Interleukin-8 (IL8) Biomarker Activity (AID 2283078); conditions: primary human HUVEC with PBMC; actives raise or lower the signal
In short: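 HUVEC + PBMC co-culture, LPS-activated; test chemicals dosed, IL-8 read by ELISA at 24 h. Bidirectional curve fit vs DMSO baseline (gain or loss of signal).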

[20] = BSK_LPS_SRB: Viability Assessment in the BioMAP Diversity Plus: LPS Assay (AID 2283079); conditions: primary human HUVEC with PBMC;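 also: total protein by sulforhodamine B absorbance as a cytotoxicity measure; measured one day after compound addition; fitted in both directions against DMSO so loss or gain of signal counts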
In short: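 HUVEC + PBMC co-culture, LPS-stimulated; compound 24 h. 10% TCA fix, 0.1% SRB stain, A560. Bidirectional fit vs DMSO.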

Measured: AC50

E-selectin (Homo sapiens), sequence (P16581 whole entry, looked up): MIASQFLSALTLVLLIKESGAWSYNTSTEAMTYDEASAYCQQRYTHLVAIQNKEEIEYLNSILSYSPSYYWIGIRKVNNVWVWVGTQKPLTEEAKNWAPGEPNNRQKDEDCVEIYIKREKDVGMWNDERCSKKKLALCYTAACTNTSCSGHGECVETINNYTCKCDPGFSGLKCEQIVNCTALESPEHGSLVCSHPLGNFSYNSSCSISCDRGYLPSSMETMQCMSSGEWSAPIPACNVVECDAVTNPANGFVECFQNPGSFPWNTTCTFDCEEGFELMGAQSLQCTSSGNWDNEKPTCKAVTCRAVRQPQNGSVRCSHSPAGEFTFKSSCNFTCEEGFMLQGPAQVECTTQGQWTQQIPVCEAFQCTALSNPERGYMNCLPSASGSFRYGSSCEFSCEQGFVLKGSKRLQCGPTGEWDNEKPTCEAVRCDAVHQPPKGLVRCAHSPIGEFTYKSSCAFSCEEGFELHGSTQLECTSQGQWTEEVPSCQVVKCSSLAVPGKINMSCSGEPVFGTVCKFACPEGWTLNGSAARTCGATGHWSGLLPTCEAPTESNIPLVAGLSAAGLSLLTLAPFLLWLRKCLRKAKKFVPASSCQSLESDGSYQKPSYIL

CC1(C)C(C(=O)OC(C#N)c2cccc(Oc3ccccc3)c2)C1(C)C (centres undefined)
active: [5] 3.02 µM | [15] 5.56 µM | [17] 12.9 µM
inactive: all other assays above

CCNC(=O)NC(=O)C(C#N)=NOC
not listed: [14] | [18] | [20]
inactive: all other assays above

CC(C)N1C(=O)N(c2ccccc2)CSC1=NC(C)(C)C
inactive: [1] | [3] | [5] | [7] | [8] | [12] | [13] | [14] | [16]
active: [2] 32.7 µM | [4] 31.6 µM | [6] 32.1 µM | [9] 33.2 µM | [10] 30.8 µM | [11] 26.3 µM | [15] 31.6 µM | [17] 28.2 µM | [18] 30.6 µM | [19] 17.1 µM

Nc1c(Cl)c(Cl)nc(C(=O)O)c1Cl
not listed: [20]
inactive: all other assays above

COP(=S)(OC)Oc1ccc([N+](=O)[O-])c(C)c1
active: [1] 13.2 µM | [6] 9.37 µM | [15] 15.1 µM | [20] 10.6 µM
not listed: [18]
inactive: all other assays above

CCCCOCN(C(=O)CCl)c1c(CC)cccc1CC
active: [1] 16.5 µM | [2] 31.1 µM | [3] 13.7 µM | [4] 33.3 µM | [5] 34.8 µM | [6] 16.9 µM | [7] 20 µM | [8] 35.2 µM | [9] 26.4 µM | [10] 35.6 µM | [11] 35.3 µM | [12] 31.6 µM | [13] 32.7 µM | [14] 39.1 µM | [15] 25.7 µM | [16] 31.3 µM | [17] 22.5 µM | [18] 31.3 µM | [19] 28 µM

CC(C)Nc1nc(Cl)nc(NC(C)C)n1
not listed: [13] | [20]
inactive: all other assays above

COCC(C)N(C(=O)CCl)c1c(C)csc1C (centres undefined)
active: [7] 20 µM
inactive: [1] | [2] | [3] | [4] | [5] | [6] | [7] | [8] | [9] | [10] | [11] | [12] | [14] | [15] | [16] | [17] | [19]

CCC(C)n1c(=O)[nH]c(C)c(Br)c1=O (centres undefined)
not listed: [13] | [20]
inactive: all other assays above

Cc1c(COC(=O)[C@@H]2[C@H](/C=C(\Cl)C(F)(F)F)C2(C)C)cccc1-c1ccccc1
active: [1] 3.97 µM | [5] 3.23 µM | [19] 5.39 µM
inactive: all other assays above

CCCCC(O)(Cn1cncn1)c1ccc(Cl)cc1Cl (centres undefined)
active: [5] 12.7 µM | [7] 21.2 µM
not listed: [13] | [18]
inactive: all other assays above

N#CN=C1SCCN1Cc1ccc(Cl)nc1
not listed: [13] | [20]
inactive: all other assays above

C=C(C)CN(CC)c1c([N+](=O)[O-])cc(C(F)(F)F)cc1[N+](=O)[O-]
active: [5] 3.92 µM | [9] 14.9 µM | [17] 20 µM
not listed: [13]
inactive: all other assays above

COC(=O)NS(=O)(=O)c1ccc(N)cc1
not listed: [13] | [18] | [20]
inactive: all other assays above
